# The list is not random: actives were taken first. Their share in the collection is about 2.7%.
# ERG Ets-DNA blk: ERG Ets/DNA interaction inhibition; fluorescence polarization, His-ERG Ets domain / labelled DNA; Potency, µM (series often up to 76.9 µM), for inactives: at the highest dose FP activity, negative = inhibition, hits mostly inhibitors; 0.028% of 370,000 active; AID 624246; active means well fitted inhibition curve with a large enough effect in the polarisation, with a control signal flat; inconclusive means small, poorly fitted or top-dose-only effect, or effect the other way, or a change in a side signal; inactive means no such curve, though single readings can be large or run the other way; the % refers to the polarisation;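 further: polarization taken with two DNA probes labelled with fluorescein and Texas red; potency means the concentration at half of the fitted maximal effect; % of control where 0% means no effect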
# Target sequence (P11308 whole entry, looked up, the tested form may be a part): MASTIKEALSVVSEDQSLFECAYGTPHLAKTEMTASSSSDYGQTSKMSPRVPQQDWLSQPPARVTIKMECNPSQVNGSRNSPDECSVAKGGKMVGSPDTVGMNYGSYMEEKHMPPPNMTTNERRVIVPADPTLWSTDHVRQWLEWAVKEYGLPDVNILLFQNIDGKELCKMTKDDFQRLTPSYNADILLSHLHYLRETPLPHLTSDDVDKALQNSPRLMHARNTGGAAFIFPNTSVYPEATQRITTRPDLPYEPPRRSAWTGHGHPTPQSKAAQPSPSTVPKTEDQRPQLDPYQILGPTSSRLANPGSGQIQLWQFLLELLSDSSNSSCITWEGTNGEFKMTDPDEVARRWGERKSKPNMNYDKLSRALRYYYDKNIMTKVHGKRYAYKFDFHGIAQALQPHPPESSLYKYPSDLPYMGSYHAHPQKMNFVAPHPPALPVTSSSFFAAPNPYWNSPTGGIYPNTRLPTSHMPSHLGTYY
#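 His-tagged ERG Ets domain (1 uM in the protein solution; 300mM KCl, 50mM Tris-HCl, 1mM EDTA, 1mM DTT, pH 7.5) received compound, then a probe mix of 5 nM fluorescein-DNA and 100nM Texas-615-DNA. Fluorescence polarization was read for both dyes.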
# Nrf2 ARE act: activators of Nrf2 (ARE) signaling | Potency, µM (series often up to 46.1 µM), without a hit: at the top dose activation, hits mostly activators | AID 624171 | 0.31% of 410,000 active | AREc32 ARE-luciferase reporter (MCF7-derived line), luminescence, 24 h; further: potency means the concentration at half of the fitted maximal effect; % of control where 0% means no effect; nearly all actives have a fitted effect of over 65% in size
#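 Quantitative high-throughput format: AREc32 reporter cells, 1000 per well, received compound by pin transfer and were incubated 24 hr at 37 deg C, 5% CO2, before Steady-Glo luminescence detection.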
# Nrf2 block: inhibitors of Nrf2 signaling; A549 ARE-Fluc reporter, luciferase luminescence, 18-24 h; Potency, µM (titrated, usually from 46 µM), for the others: at the highest dose activity change, negative = inhibition, usual class: inhibitors; 2.1% of 360,000 active; further: potency means the concentration at half of the fitted maximal effect; on the % scale 0 is the no-effect control and ±100 the full control effect; nearly all actives have a fitted effect of over 60% in size
#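 Nrf2 function is reported as luminescence of an ARE-controlled luciferase in A549 cells. Compounds were tested at several concentrations, and a CellTiter-Fluor read on the same wells flagged cytotoxicity.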
# ALOX12 inh: ALOX12 (human) lipoxygenase inhibition | 1.1% of 580,000 active | Potency, µM (doses to about 108 µM), for the others: top-dose activity change, negative = inhibition, actives largely listed as inhibitors | AID 1671190 | purified 12hLO, xylenol orange hydroperoxide absorbance; further: potency means the concentration at half of the fitted maximal effect; on the % scale 0 is the no-effect control and ±100 the full control effect
#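 Hydroperoxide product was detected by ferrous iron/xylenol orange as the 573 to 405 nm absorbance ratio. Arachidonic acid at 40 uM (final) was turned over for 30 min at room temperature by 150 nM human 12hLO, pH 7.0 Hepes buffer, after 15 min compound preincubation.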
# LDHA inh: blocks human lactate dehydrogenase A; activity change, % (values are at about 110 or 230 µM); 0.15% of 480,000 active; P00338; purified LDHA, NADH/diaphorase-resazurin fluorescence; hits give low values; in the data active means activity change below about -30%; inconclusive means mostly about -25% to -30%;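 further: plate controls were DMSO wells for no effect and wells without enzyme for full effect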
#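 LDH5 2 nM; NADH 0.06 mM, pyruvate 0.2 mM; 200 mM Tris pH 7.4, EDTA, Tween-20; 5 min RT. Detection: diaphorase 0.133 mg/mL + resazurin 37 µM, fluorescence ex540/em590 at 0 and 20 min; normalized to enzyme-free and DMSO wells.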
# A549 viability: kills or reduces viability of A549 cells in Nrf2 counter-screen. Potency, µM (highest dose often 46 µM), for the others: top-dose activity change, negative = cytotoxicity, usual class: inhibitors. 0.16% of 390,000 active. A549 ARE-Fluc cells, CellTiter-Fluor viability, 18-24 h; further: potency means the concentration at half of the fitted maximal effect; on the % scale 0 is the no-effect control and ±100 the full control effect
#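 A549 ARE-Fluc cells in 5% FBS OPTI-MEM, 5000 cells/well, rested 2 h then exposed to compounds in concentration-response for 18-24 h at 37 °C. Viability by CellTiter-Fluor fluorescence (Ex 405/Em 525) after 30 min; luciferase luminescence (BugLite, 15 min, RT) read afterwards.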
# * marks the source's active call; other numbers are inactive results; ? = inconclusive; nt = no result shown; [ ] = another dose, or the depositor's remark. Unless noted, the call rests on the fitted dose curve; in most records, active means well fitted curve in the direction sought with a large enough effect; inconclusive means small, poorly fitted or top-dose-only effect, or another doubt; inactive means no such curve, though single readings can be large; an effect the other way counts as inactive or inconclusive.
SMILES,ERG Ets-DNA blk,Nrf2 ARE act,Nrf2 block,ALOX12 inh,LDHA inh,A549 viability
C=CCC[C@H](Cc1ccc(F)cc1)C(=O)OC[C@@H](Cc1c[nH]c2ccccc12)NC(=O)[C@H](CC=C)CC(=O)N(CCO)Cc1ccccc1,?,-2%,21µM*,?,1,?
CCOC(=O)c1c(C)c(C)n(Cc2cccc(OC)c2OC)c1C,3%,1%,?,-22%,0,9%
Cc1ccc(OCC(=O)Nc2ccc3c(c2)nc(CCn2nc(C)cc2C)n3C)cc1,nt,nt,nt,-1%,-5,nt
CN(Cc1cccc(F)c1)C(=O)c1cccc(S(=O)(=O)N2CCN(Cc3ccccc3)CC2)c1,-4%,-1%,?,nt,1,-12%
COc1ccc(OCCN2CCN(C(=O)c3ccc(OC)c(OC)c3)CC2)cc1,-2%,0%,23µM*,12%,-4,-19%
COc1ccc(S(=O)(=O)CCC(=O)N2CCN(c3ccc([N+](=O)[O-])cc3)CC2)cc1,-10%,0%,?,?,-21,-20%
O=S(=O)(c1ccc(=S)[nH]c1)N1CCN(Cc2ccccc2)CC1,-2%,0%,0%,40µM*,-1,7%
Cc1ccccc1-c1cc(C(=O)NCc2cccc(Br)c2)n(CC2CC(c3cccnc3)=NO2)n1 (stereo not drawn),17%,1%,?,40µM*,-3,-5%
Cc1[nH]n(C(N)=S)c(=O)c1N=Nc1ccc([N+](=O)[O-])cc1Cl,-4%,8%,?,10µM*,3,4%
Cn1ccnc1C(NC(=O)Cc1n[nH]c(=O)c2ccccc12)c1ccc(F)cc1 (stereo not drawn),nt,nt,nt,-4%,-2,nt
CC(C)Cn1nc(NS(=O)(=O)c2ccccc2)c2cc3ccccc3nc21,1%,0%,5%,0%,0,-2%
Cc1cc(C(=O)NC2CCCc3c2cnn3-c2ccc(C)c(C)c2)no1 (stereo not drawn),-2%,0%,10µM*,10%,-3,-19%
Cc1ccccc1CNC(=O)/C=C\C(=O)O,-5%,0%,-7%,?,-7,-7%
COC(CNC(=O)c1cccc(-n2c(=S)[nH]c3cc(Cl)ccc3c2=O)c1)OC,3%,0%,?,1.8µM*,-7,-4%
NNc1nc(-c2ccccc2)cc(-c2ccccc2)n1,0%,-1%,9.2µM*,-7%,-3,-3%
Fc1ccc(-c2nnn(Cc3cc(Cl)c4c(c3)OCCCO4)n2)cc1,nt,nt,nt,-48%,-1,nt
COc1cc2ccccc2cc1C(=O)N1CC(C)CC(C)C1 (stereo not drawn),12%,-1%,12µM*,-5%,-1,-14%
Cc1ccccc1OCCOc1ccc2ccc(=O)oc2c1,nt,nt,nt,2%,0,nt
Cc1c(C)c2cccnc2c2ncccc12,1%,4%,?,nt,6,5.8µM*
O=C(/C=C/c1ccccc1)NC(NC(=S)Nc1cccc(Cl)c1)C(Cl)(Cl)Cl (stereo not drawn),1%,3%,7.3µM*,-1%,-5,?
O=C(O)/C(=C/c1ccccc1)c1cccs1,nt,nt,nt,-30%,4,nt
COCCCN1C(=O)C(=O)/C(=C(/O)c2ccc(OC)cc2)C1c1ccc(O)c(OC)c1 (stereo not drawn),6%,1%,?,6.3µM*,-1,-4%
O=C(O)c1ccc(-c2noc(-c3cccc(C(F)(F)F)c3)n2)cc1,nt,5%,-25%,23%,-1,-8%
O=S(=O)(c1ccc2nc(SCc3ccc(Cl)cc3)[nH]c2c1)N1CCOCC1,4%,0%,23µM*,?,-5,-14%
O=C(Nc1nnc(C2CC2)s1)C1CC(c2cccc(F)c2)=NO1 (stereo not drawn),nt,nt,nt,-17%,11,nt
SMILES,ERG Ets-DNA blk,Nrf2 ARE act,Nrf2 block,ALOX12 inh,LDHA inh,A549 viability
COc1cc(/C=C(\C#N)c2nc3ccc(C)cc3[nH]2)ccc1OC(C)=O,nt,nt,nt,?,-3,nt
Cc1cccc(NC(=O)C(C)(C)c2ccc(Cl)cc2)n1,nt,nt,nt,?,0,nt
O=[N+]([O-])c1ccc(-c2nc(Nc3ccccc3)c3ccccc3n2)cc1,nt,nt,nt,12%,1,nt
O=C(NC1CCCCCC1)c1cc(-c2ccccn2)nc2c(Cl)cccc12,nt,nt,nt,-19%,-5,nt
CCOc1ccc(-c2cc(C(=O)Oc3ccc(F)cc3)no2)cc1,nt,nt,nt,49%,5,nt
CCNc1ccc2noc3c2c1C(=O)c1ccccc1-3,?,5%,21µM*,-7%,16,?
CN1CCN(Cc2nc3ccccc3c(=O)n2Cc2nc(-c3ccc([N+](=O)[O-])cc3)cs2)CC1,4%,?,11%,45µM*,10,-6%
CC(C)Cn1c(=O)[nH]c(=O)c2c(C(=O)O)cc(C3CC3)nc21,nt,nt,nt,?,8,nt
COc1ccccc1C(=O)N1CCN(c2nc3cc(C)cc(C)c3cc2C#N)CC1,nt,-1%,nt,-11%,1,nt
Cc1ccc(NC(=O)NCCCNc2ccccc2)cc1NC(=O)NCCCNc1ccccc1,nt,nt,nt,?,8,nt
COc1cc(NC(=O)COC(=O)c2[nH]c(C)c(C(C)=O)c2C)cc(OC)c1,-3%,6%,13µM*,11%,-7,-17%
Cc1ncoc1C(=O)N1CC[C@H](CO)[C@H](N(C)C)C1,nt,nt,nt,-2%,nt,nt
O=[N+]([O-])c1cccc(-c2cnc3ccccc3n2)c1,4%,6.3µM*,?,76%,-11,6%
COc1ccc2c(COC(=O)c3ccccc3OCC3CCCO3)cc(=O)oc2c1 (stereo not drawn),nt,nt,nt,29%,0,nt
COc1ccccc1N1CCN(C(=O)CCC(=O)N2CCN(c3ccccc3OC)CC2)CC1,18%,-1%,-18%,15%,-5,2%
CC(=NNC(=S)N1CC2CCC(CC2)C1)c1cccc(C)n1,nt,17%,?,-10%,-4,9.2µM*
CS(=O)(=O)c1cc([N+](=O)[O-])c(Sc2nc3ccccc3[nH]2)c([N+](=O)[O-])c1,2%,?,nt,?,23,23µM*
C#CCOc1c(Br)cc(/C=C2/C(=O)ON=C2C)cc1OCC,-4%,0%,4%,11µM*,-4,-4%
O=C(CN1C(=O)NC2(CCCCC2)C1=O)Nc1ccc(Cl)c(S(=O)(=O)N2CCOCC2)c1,-6%,1%,23µM*,-6%,1,-8%
CCCCc1ncc(CN(C)CC2CCCN(CCc3ccc(F)cc3)C2)[nH]1 (stereo not drawn),nt,nt,nt,21%,nt,nt

# Assay outcomes as filed in PubChem.
